Data published in PubChem BioAssay.
Values joined by “and” are separate entries in the source; they are usually repeats but may differ in a detail not shown here. Identical values can stand only once. Unmarked numbers belong to inactive results. How the calls were made is not given here.

What follows are compounds tested against Pantothenate synthetase (Mycobacterium tuberculosis (strain ATCC 25618 / H37Rv)) (UniProt P9WIL5) (assay: Recombinant Mtb pantothenate synthetase (PanC) inhibitors, coupled enzyme, confirmatory (AID 375;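 further: 0% = full reaction with vehicle and 100% = no enzyme background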)). Details: coupled enzyme assay; at 10 µM, stronger effect = higher value.
Chain of Pantothenate synthetase (Mycobacterium tuberculosis (strain ATCC 25618 / H37Rv)) (P9WIL5 whole entry, looked up): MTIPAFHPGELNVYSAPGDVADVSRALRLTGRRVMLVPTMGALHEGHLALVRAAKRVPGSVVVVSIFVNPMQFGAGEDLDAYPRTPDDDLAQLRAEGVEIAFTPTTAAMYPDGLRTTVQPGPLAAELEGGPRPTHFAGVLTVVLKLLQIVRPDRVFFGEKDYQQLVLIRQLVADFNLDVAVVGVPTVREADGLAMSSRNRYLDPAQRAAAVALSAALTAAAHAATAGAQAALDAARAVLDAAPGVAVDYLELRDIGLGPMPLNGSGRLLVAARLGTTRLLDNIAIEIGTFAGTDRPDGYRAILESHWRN
`O=c1cc(-c2ccccc2)[nH]c2nc3ccccc3n12` was tested, and the inhibition was 0%. With `CCOC(=O)CNC(=O)C(Cc1ccccc1)NS(=O)(=O)c1ccc2c(c1)CCC(=O)N2` (stereo not drawn) the inhibition was 0%. `CCOCCCNC(=O)C(c1ccccc1)N(Cc1ccc2c(c1)OCO2)C(=O)CNC(C)=O` (stereo not drawn) was tested, and the inhibition was 1%. `CCOC(=O)c1sc2cccc(F)c2c1N` gave an inhibition of 13%. Work on `COc1ccccc1C(=O)n1nc(-c2ccccc2)nc1N` yielded an inhibition of 2%. `c1ccc(CN2CCN(CCCNc3ccc4nnc(-c5ccccc5)n4n3)CC2)cc1` showed an inhibition of 10%. With `CCC1CCCCN1S(=O)(=O)c1ccc(C(=O)Nc2nnc(-c3cccs3)o2)cc1` (stereo not drawn) the inhibition was 2%. For `CN(C)C(=O)Oc1cccc([N+](C)(C)C)c1`, the inhibition was 9% and 0%. With `O=C(O)c1ccc(-n2nnnc2Oc2ccccc2C(=O)N2CCOCC2)cc1` the inhibition was 4%. For `CCN(CC)CCCN1C(=O)C(=O)/C(=C(/O)c2ccc3c(c2)OCO3)C1c1ccccn1` (stereo not drawn), the inhibition was 1%. With `CC(C)OC(=O)CSc1nnc(-c2ccc(C(C)(C)C)cc2)n1N` the inhibition was 0%. With `CCc1nc2scc(-c3ccccc3)c2c(=O)n1N` the inhibition was 5%. Work on `CCOC(=O)C1=C(C)NC(=O)NC1c1ccc(OCCO)c(OC)c1` (stereo not drawn) yielded an inhibition of 0%. Work on `COC(=O)Nc1ccc(S(=O)(=O)N2CCN(c3ccc(F)cc3)CC2)cc1` yielded an inhibition of 0%. In the case of `CC(C)(C)c1ccc2c(c1)OCC(C(=O)O)O2` (stereo not drawn), the inhibition is reported as 4%. Work on `COc1ccc(OC)c(NC(=O)CS(=O)(=O)c2ccccc2)c1` yielded an inhibition of 0%. For `COc1cc(NC2c3ccccc3C(=O)N2c2ccc(C)cn2)cc(OC)c1OC` (stereo not drawn), the inhibition was 0%. `O=C(Cn1nnc2ccccc2c1=O)NC1CCCc2ccccc21` (stereo not drawn) was tested, and the inhibition was 5%. `Cc1cc(C)n(Cc2cc(C)c(Cn3nc(C)cc3C)cc2C)n1` showed an inhibition of 3%. `Cc1ccnc(NS(=O)(=O)c2ccc(NC(=O)Cc3cccs3)cc2)n1` showed an inhibition of 3%. `CCOC(=O)c1cccc(NC2c3ccccc3C(=O)N2Cc2ccco2)c1` (stereo not drawn) showed an inhibition of 7%. With `COc1ccc(N(CC(=O)NC2CCCC2)C(=O)Cn2nnc(-c3ccc(C)cc3)n2)cc1` the inhibition was 0%. `Cc1nn(C)c(C)c1NC(=O)CCSc1nc(-c2ccco2)cc(C(F)(F)F)n1` was tested, and the inhibition was 6%.
